Test results as given in PubChem BioAssay.
Active and inactive are the calls of the source.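 Rule for the calls, unless noted: active = inhibition at or above 50% at 10 µM; inactive = inhibition below 50%.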

Legend:
[1] = inhibitors of TNFa-induced NFkB p65 translocation, primary screen, imaging, HUVEC, MLSMR starter and 10KST1 sets (AID 438;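 active = inhibition above 20% together with a positive visual image hit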;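 note: compound added about 3h40 before a 20 min TNFalpha stimulation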;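 for inhibition: signal is the nuclear over cytoplasmic p65 intensity ratio per well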); details: HUVEC TNFa-induced p65 nuclear translocation; cell count: measured here: nuclei count (cytotoxicity indicator), at 2.08 µM; inhibition: at 2 µM, stronger effect = higher value, 0% TNFa-plus-vehicle, 100% no-TNFa wells
[2] = inhibitors of mutant huntingtin aggregation, primary screen, imaging, exon1htt(103Q)mCFP cells, high-content imaging (AID 483;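 active = visual image review flags a hit and inhibition of aggregation exceeds 20%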;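 note: compound exposure lasted 3 days before fixation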;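 for nuclei count: percent of the per-plate median nuclei count of sample wells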); details: exon1htt(103Q)mCFP cell line, aggregate imaging, at 2 µM; inhibition of aggregation: stronger effect = higher value; nuclei count: measured here: cell count, toxicity
[3] = inhibitors of E-selectin induction by TNFa, primary screen, imaging, HUVEC, immunofluorescence, MLSMR starter and 10KST1 sets (AID 487;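 active = visually confirmed hit in the image check and inhibition above 20%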;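 for inhibition: signal is fraction of cell area covered by stained E-selectin grains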;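 for nuclei count: 100% = median nuclei count of all wells on the same plate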); details: HUVEC TNFalpha-induced E-selectin immunofluorescence imaging, at 2 µM; inhibition: stronger effect = higher value; nuclei count: measured here: cell number, toxicity
[4] = molecular target: Voltage-gated potassium channel subunit beta-2 (Rattus norvegicus) (UniProt P62483); assay: KvBeta enzyme negative modulators, primary screen, biochemical, NADPH fluorescence (AID 622;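 active = fluorescence slope higher than the sample average by over 3 SD, cut at about -0.22 in these data, passing the limit was not always enough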;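 note: slope of raw intensity against log time taken from 70 to 1610 s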); details: recombinant KvBeta, 4-cyanobenzaldehyde reduction, at 10 µM, stronger effect = higher value
[5] = molecular target: Voltage-gated potassium channel subunit beta-2 (Rattus norvegicus) (UniProt P62483); assay: KvBeta positive modulators, primary screen, biochemical, NADPH fluorescence (AID 623;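 active = NADPH fluorescence slope more negative than the mean of all samples by about 3 SD, 99.7% confidence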;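 note: fluorescence intensity change per second fitted from 20 to 320 s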); details: Recombinant KvBeta, NADPH fluorescence decrease slope, 10 min; at 10 µM; stronger effect = lower value
[6] = molecular target: Alpha-2C adrenergic receptor (Homo sapiens) (UniProt P18825); assay: modulators of alpha2C/GIRK thallium flux, primary screen, cell-based, HEK293 alpha2C/GIRK1/2 (AID 624;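 active = fluorescence slope after compound addition differing from the mean of all screened samples at 99.7% confidence, in either direction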;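 note: slope of fluorescence ratio to pre-addition baseline per second over 15 to 24 s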); details: thallium flux BTC fluorescence, at 10 µM, actives lie on both sides
[7] = inhibitors of Sendai virus-induced IRF3 signaling, primary screen, TLR/RLR signaling modifier project, cell-based, Sendai virus stimulus, luciferase, 10K MLSCN set (AID 602276); details: HEK293 RL24 IRF3 luciferase reporter, at 10 µM, stronger effect = higher value;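 note: firefly luciferase from ISG56 promoter only with Renilla not read in this screen; 0% = Sendai virus plus DMSO and 100% = medium plus DMSO without virus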
[8] = inhibitors of poly I:C-induced TLR3 signaling, primary screen, cell-based, poly I:C stimulus, luciferase, 10K MLSCN set (AID 602277;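 active = inhibition of the reporter signal at or above 50%; inactive = inhibition below 50%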); details: HEK293-TLR3 RL24 IRF3 luciferase reporter, at 10 µM, stronger effect = higher value

Sequence of Alpha-2C adrenergic receptor (Homo sapiens) (P18825 whole entry, looked up): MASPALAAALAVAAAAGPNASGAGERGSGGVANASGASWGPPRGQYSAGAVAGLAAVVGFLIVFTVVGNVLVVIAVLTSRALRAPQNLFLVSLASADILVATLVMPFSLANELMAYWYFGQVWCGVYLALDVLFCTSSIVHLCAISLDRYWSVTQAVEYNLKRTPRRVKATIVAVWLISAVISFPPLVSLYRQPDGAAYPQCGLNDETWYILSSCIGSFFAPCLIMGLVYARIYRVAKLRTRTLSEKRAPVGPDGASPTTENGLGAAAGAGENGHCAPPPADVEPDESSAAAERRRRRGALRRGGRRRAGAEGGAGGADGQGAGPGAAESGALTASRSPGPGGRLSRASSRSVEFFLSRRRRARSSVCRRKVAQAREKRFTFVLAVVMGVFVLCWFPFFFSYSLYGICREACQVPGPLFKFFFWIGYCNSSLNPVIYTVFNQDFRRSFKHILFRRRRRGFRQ
Sequence of Voltage-gated potassium channel subunit beta-2 (Rattus norvegicus) (P62483 whole entry, looked up): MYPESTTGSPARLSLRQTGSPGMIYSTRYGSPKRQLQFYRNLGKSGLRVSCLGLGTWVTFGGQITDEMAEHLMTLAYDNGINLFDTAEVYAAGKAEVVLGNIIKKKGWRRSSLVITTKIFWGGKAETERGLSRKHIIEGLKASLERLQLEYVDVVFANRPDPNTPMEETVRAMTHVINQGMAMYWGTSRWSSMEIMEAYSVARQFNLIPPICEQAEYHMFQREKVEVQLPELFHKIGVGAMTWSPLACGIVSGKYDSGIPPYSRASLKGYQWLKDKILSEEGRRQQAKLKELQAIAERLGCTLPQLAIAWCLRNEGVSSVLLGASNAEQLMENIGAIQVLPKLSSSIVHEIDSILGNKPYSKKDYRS

| Structure (SMILES) | cell count [1] | inhibition [1] | inhibition of aggregation [2] | nuclei count [2] [%] | inhibition [3] | nuclei count [3] [%] | fluorescence slope [4] | NADPH fluorescence slope [5] | slope [6] | inhibition [7] | inhibition [8] |
| --- | --- | --- | --- | --- | --- | --- | --- | --- | --- | --- | --- |
| CNC(=O)c1ccsc1NC(=O)c1ccccc1 | 512 | 4.7% (inactive) | 12.3% (inactive) | 91.6 | 7.3% (inactive) | 88.8 | -0.413 (inactive) | -1.9e-05 (inactive) | 0.00587 (inactive) | -11.3% (inactive) | -28.3% (inactive) |
| CCCC(=O)Nc1ccc2oc(-c3cccnc3)nc2c1 | 330 | -1.1% (inactive) | 18.2% (inactive) | 82.7 | -1.9% (inactive) | 62.2 | -0.332 (inactive) | -1.1e-05 (inactive) | 0.00331 (inactive) | -23.4% (inactive) | -96.1% (inactive) |
| O=C1c2ccccc2C(=O)N1CCCCN1CCN(CCCCN2C(=O)c3ccccc3C2=O)CC1 | 401 | -3.5% (inactive) | 17.2% (inactive) | 2.4 | -22.5% (inactive) | 86.8 | -0.408 (inactive) | -3.8e-05 (inactive) | 0.00409 (inactive) | 14.1% (inactive) | 10.6% (inactive) |
| Cc1ccc(C2=Nc3ccccc3NC(C)(c3ccc(C)o3)C2)o1 (centres undefined) | 696 | 1.6% (inactive) | -18.4% (inactive) | 100 | -39.9% (inactive) | 100 | -0.54 (inactive) | 1.2e-05 (inactive) | 0.00401 (inactive) | -47.1% (inactive) | -67.9% (inactive) |
| CCOc1ccccc1OCC(=O)NCc1ccco1 | 375 | -3.4% (inactive) | 2.9% (inactive) | 101 | -16.4% (inactive) | 92 | -0.409 (inactive) | -4.3e-05 (inactive) | 0.00437 (inactive) | 11.5% (inactive) | 9.81% (inactive) |
| Cn1c(=O)c2c(nc(SCCCC#N)n2Cc2ccccc2F)n(C)c1=O | 601 | 4.5% (inactive) | -13.6% (inactive) | 109 | -51% (inactive) | 119 | -0.416 (inactive) | -2.8e-05 (inactive) | 0.00541 (inactive) | 12.9% (inactive) | 36.5% (inactive) |
| COc1cccc(OC)c1OCCCSc1nc(C)cc(=O)[nH]1 | 402 | -1.6% (inactive) | 1.1% (inactive) | 108 | 24.3% (inactive) | 97.1 | -0.422 (inactive) | -2.1e-05 (inactive) | 0.00519 (inactive) | -9.76% (inactive) | -3.85% (inactive) |
| COCCNC(=O)CN(C)S(=O)(=O)c1ccc(Br)cc1 | 465 | 2.1% (inactive) | -10.4% (inactive) | 106 | 24.8% (inactive) | 110 | -0.507 (inactive) | -3.7e-05 (inactive) | 0.00533 (inactive) | 11.2% (inactive) | 12.3% (inactive) |
| Cc1c(NC(=O)c2ccc(Br)o2)c(=O)n(-c2ccccc2)n1C | 366 | -5.9% (inactive) | -13.4% (inactive) | 114 | -74% (inactive) | 129 | -0.436 (inactive) | -2.6e-05 (inactive) | 0.00344 (inactive) | 9.74% (inactive) | 34.3% (inactive) |
